Screening data as filed in PubChem.
Shown are actives, neighbours in structure and some others; about 6.4% of the full set was active somewhere.
Luc counter – Counterscreen for Luciferase (Kinase-Glo TM) Inhibition | 0.28% of 200,000 active | Kinase-Glo luciferase, ATP luminescence, 8 min | Luciferin 4-monooxygenase (Photuris pensylvanica), Q27757 | Potency, µM (top dose mostly 38.3 µM), for inactives: at the top dose activity change, negative = inhibition, most hits filed as inhibitors; further: nearly all actives have a fitted effect of over 60% in size
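Luminescence was the read-out, taken after 8-minute incubation at ambient temperature. Luciferase turned over luciferin with 10 uM ATP in imidazole pH 7.2 buffer containing KCl, MgCl2, Tween 20 and BSA.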
Gal4-VP16 FLuc – VP16 counterscreen qHTS for inhibitors of ROR gamma transcriptional activity. 3.5% of 310,000 active. Drosophila S2 Gal4-VP16 UAS-luciferase, luminescence, 20 h. Potency, µM (titrated, usually from 53.6 µM), without a hit: at the top dose activity, negative = inhibition, actives largely listed as inhibitors;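 further: Gal4-VP16 expression switched on by copper sulfate through the metallothionein promoter; nearly all actives have a fitted effect of over 50% in size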
RORgamma inh – qHTS for inhibitors of ROR gamma transcriptional activity. Potency, µM (titrated, usually from 53.6 µM), for inactives: top-dose activity change, negative = inhibition, usual class: inhibitors. 5.4% of 310,000 active. AID 2551, 2010. Drosophila S2 Gal4-RORgamma UAS-luciferase reporter, 20 h. Nuclear receptor ROR-gamma (Mus musculus), P51450; further: nearly all actives have a fitted effect of over 60% in size
Target sequence (P51450 whole entry, looked up, the tested form may be a part): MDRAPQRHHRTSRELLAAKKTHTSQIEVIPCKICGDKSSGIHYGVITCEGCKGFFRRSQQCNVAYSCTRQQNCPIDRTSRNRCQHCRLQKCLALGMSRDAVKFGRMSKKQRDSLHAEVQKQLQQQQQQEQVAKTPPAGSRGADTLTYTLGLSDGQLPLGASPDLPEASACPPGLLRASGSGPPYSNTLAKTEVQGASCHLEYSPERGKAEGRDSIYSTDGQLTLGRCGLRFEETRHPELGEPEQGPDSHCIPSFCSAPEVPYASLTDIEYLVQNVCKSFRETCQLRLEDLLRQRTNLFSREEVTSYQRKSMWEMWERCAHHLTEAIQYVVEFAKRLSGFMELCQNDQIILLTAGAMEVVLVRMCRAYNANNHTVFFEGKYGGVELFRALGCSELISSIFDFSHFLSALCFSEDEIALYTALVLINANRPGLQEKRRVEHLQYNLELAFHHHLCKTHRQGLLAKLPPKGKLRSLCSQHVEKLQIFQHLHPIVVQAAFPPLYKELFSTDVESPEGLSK
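Drosophila Schneider cells stably carrying a metallothionein-driven Gal4 DBD–ROR gamma fusion and a UAS-Photinus luciferase reporter were exposed to compound for 1 hr, then induced with copper sulfate (700 uM final) for 20 hr at ambient temperature before luminescence reading.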
Starred values were filed as active, the others as inactive; ? = inconclusive; nt = no result shown; [ ] = remark or other dose. The call rests on the fitted dose curve; in most records, active means well fitted curve in the direction sought with a large enough effect; inconclusive means small, poorly fitted or top-dose-only effect, or another doubt; inactive means no such curve, though single readings can be large; an effect the other way counts as inactive or inconclusive. On the % scale 0 is the no-effect control and ±100 the full control effect; potency means the concentration at half of the fitted maximal effect.

SMILES | Luc counter | Gal4-VP16 FLuc | RORgamma inh
CCN(c1ccc(C)cc1C)S(=O)(=O)c1nnc(NC(=O)C(C)(C)C)s1 | nt | -2% | -14%
CNC(=O)CCCCC(=O)N/N=C/c1ccc(Cl)cc1Cl | nt | 2% | 0%
CN1CCN(S(=O)(=O)c2ccc3c(c2)OCCO3)CC1 | 18% | 3% | -2%
CCCNC(=O)CCn1nc(-c2ccc(C)cc2)c2ccccc2c1=O | nt | 7% | 24%
S=C(NCc1ccco1)Nc1ccc(Cl)c(Cl)c1 | 0% | 16µM* | 13µM*
COc1ccccc1C(=O)NNC(=O)c1cccc(Br)c1 | nt | -9% | ?
CCOC(=O)N1CCN(S(=O)(=O)c2ccc(C(=O)NNc3nc4c(C)cccc4s3)cc2)CC1 | 10% | 5µM* | 10µM*
CC(C)NC(=S)N/N=C1\CCCc2ccccc21 | 2% | 4µM* | 1.6µM*
C=CCNc1nc(-c2c(C)nc3sccn23)cs1 | 0% | -24% | ?
O=C(O)c1cc2c(cc1NC(=O)c1ccccc1OC(F)F)OCCCO2 | nt | 5% | -5%
CN1C(=O)CC2(C=CC(=O)C=C2OC(=O)c2ccccc2)c2ccccc21 (centres undefined) | nt | -13% | 5%
CC(C)(C=O)C1=CC(=O)c2ccccc2C1=O | 1% | 5µM* | 14µM*
CCOP(=O)(OCC)c1nc(-c2ccc(OC)cc2)oc1N1CCOCC1 | nt | -11% | 20%
N#Cc1nc(Cc2ccccc2)oc1NCc1cccnc1 | 2% | 17% | ?
COc1ccc(Nc2cc(C)c3c(O)cccc3n2)cc1 | nt | -14% | 1%
CCOC(=O)c1ccc2c(c1)nc(SCC(=O)c1ccco1)n2CC | -6% | 11% | 1%
Cc1occc1C(=O)N/N=C/c1sc(N2CCOCC2)nc1-c1ccccc1 | 0% | ? | 13µM*
CN(C)/C=C(\C#N)C(=O)N/N=C/c1ccc(F)cc1 | -2% | 1% | 14%
CCOc1ccc(Nc2nc(N)c3ccccc3n2)cc1 | nt | ? | 7.1µM*
Cc1nc2sc(C(=O)Nc3ccccc3)c(N)c2c(C)c1[N+](=O)[O-] | 0% | ? | 41%
C=CCn1c(O)c(N=Nc2nc3ccccc3c(=O)n2-c2ccccc2)c2ccccc21 | -2% | -24% | ?
Fc1ccc(-n2c(-c3ccc4ccccc4n3)n[nH]c2=S)cc1Cl | 0% | -10% | ?
O=C(Nc1ccccc1N1CCOCC1)c1ccc([N+](=O)[O-])cc1 | 1% | 4% | -42%
CCCCn1c(-c2ccoc2C)n[nH]c1=S | 2% | -2% | 3%
CS(=O)(=O)Cc1cc(N2CCCC2)nc(-c2ccccc2)n1 | -2% | -12% | -7%
SMILES | Luc counter | Gal4-VP16 FLuc | RORgamma inh
Cn1/c(=N/N=C/c2ccc(N3CCOCC3)cc2)sc2ccccc21 | -1% | ? | ?
O=c1c(O)c(-c2ccc(O[C@@H]3O[C@H](CO)[C@@H](O)[C@H](O)[C@H]3O)c(O)c2)oc2cc(O)cc(O)c12 | nt | -3% | 1%
Cc1ccccc1-n1c(=O)n(Cc2ccccc2)c(=O)c2[nH]cnc21 | nt | 13% | 0.28µM*
O=C(CSc1nnc(C2CC2)n1CC1CCCO1)Nc1ccc(Cl)cc1 (centres undefined) | nt | 4% | 26%
Cc1cc(-c2ccccc2)nc(-c2ccccc2)c1C | 13µM* | ? | ?
COc1ccc(NC(=O)CCNS(=O)(=O)c2ccc3[nH]c(=O)oc3c2)cc1Cl | nt | -9% | -27%
COc1ccccc1N1CCN(CCCCN2C(=O)C3CCCCN3C2=O)CC1 (centres undefined) | nt | -7% | 1%
CC(C)(C)OC(=O)NCCC(=O)N/N=C/c1cccc2nccnc12 | nt | -2% | 6%
NC(=O)CCC(NC(=O)c1ccc(Cl)cc1)C(=O)O (centres undefined) | nt | -9% | -12%
COc1ccc(C/C(O)=C(\C#N)c2nc3ccccc3[nH]2)cc1OC | 0% | -20% | 11µM*
CC(=O)c1ccc(NC(=S)Nc2cccc3ccccc23)cc1 | nt | ? | 14µM*
CCCN1C(=O)/C(=C/c2ccc3c(c2)OCO3)NC1=S | 0% | ? | 8.9µM*
COc1cccc(Nc2ncc3nc(-c4cn(C)c5ccccc45)c(=O)n(CCC#N)c3n2)c1 | nt | -2% | -9%
Cc1ccc(C)c(NC(=O)CN(C)C(=O)/C=C/c2ccco2)c1 | 2% | 11% | 19%
Cc1ccc(C(C)C)c(OCCN)c1 | 13% | -4% | -15%
Cc1ccc2[nH]c(O)c(N=NC(=O)CCc3ccccc3)c2c1Br | -1% | -3% | 0%
O=C(Nc1nncs1)c1ccc2c(c1)OCO2 | nt | 9% | -13%
